The values that follow come from PubChem BioAssay.

Assay [1] deals with Tumor necrosis factor receptor superfamily member 10B (Homo sapiens) (UniProt O14763). As to the kind of experiment: viability loss of caspase-8 NB7 cells with TRAIL – with/without TRAIL, luminescence panel, confirmation (AID 651596). To be noted: NB7 neuroblastoma + caspase-8, TRAIL sensitization, NB7 Caspase-8, with TRAIL, mean of runs, at 10 µM, stronger effect = higher value.
Assay in assay [2]: as above
The conditions noted are these: NB7 neuroblastoma + caspase-8, without TRAIL, NB7 Caspase-8, without TRAIL, mean of runs, at 10 µM.

Tumor necrosis factor receptor superfamily member 10B (Homo sapiens), sequence (O14763 whole entry, looked up): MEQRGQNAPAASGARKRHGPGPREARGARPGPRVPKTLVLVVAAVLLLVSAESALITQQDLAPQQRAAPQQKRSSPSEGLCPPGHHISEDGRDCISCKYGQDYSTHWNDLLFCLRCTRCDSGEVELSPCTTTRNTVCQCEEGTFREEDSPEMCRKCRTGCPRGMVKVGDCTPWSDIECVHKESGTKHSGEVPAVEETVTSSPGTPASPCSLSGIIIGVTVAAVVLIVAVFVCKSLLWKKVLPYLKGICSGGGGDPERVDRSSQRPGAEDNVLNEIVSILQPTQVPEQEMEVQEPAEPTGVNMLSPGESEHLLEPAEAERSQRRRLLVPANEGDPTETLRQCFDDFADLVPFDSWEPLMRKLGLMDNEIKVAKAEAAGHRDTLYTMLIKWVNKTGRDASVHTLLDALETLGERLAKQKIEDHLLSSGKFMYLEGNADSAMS

With `Cc1nc2cc(NC(=O)Nc3ccccc3Cl)ccc2n1C`, the activity worked out at 78.5% in assay [1] and 78.2% in assay [2].

For `O=[N+]([O-])c1c(Nc2ccccc2O)cc(Cl)c2nonc12`, the activity in assay [1] was found to be 63.9%; in assay [2], 98.3%.

On to `O=C(Nc1nc2ccccc2n1CCN1CCCCC1)C1CCCCC1`, for which the figures for the activity in assay [1] and in assay [2] were 56.6% and 54.1%, respectively.

Turning to `CS/C(Nc1cc(Cl)ccc1Cl)=C(/C#N)C(=O)c1ccco1`, the values for the activity in assay [1] and in assay [2] were 60.1% and 65.6%, respectively.

As for `COc1ccc(C2C(C(=O)N3CCN(c4ccccc4F)CC3)c3ccccc3C(=O)N2C)cc1` (stereo unspecified), the values for the activity in assay [1] and in assay [2] were 74.5% and 59%, respectively.

`Cn1c(N)c(C(=O)CCl)c(=O)n(Cc2ccccc2)c1=O`: the activity was determined as 96% in assay [1] and 77.9% in assay [2].

With `C/C(Cn1nnc([N+](=O)[O-])n1)=N\NC(=O)c1ccccc1O`, the results for the activity in assay [1] and in assay [2] were 43.8% and 51%, respectively.

Consider `CN(C)c1cccc(C(=O)N/N=C/c2ccsc2)c1`, for which the activity in assay [1] was found to be 65%; in assay [2] it was 40.4%.

For the molecule `Cn1c(=N)n(CC(=O)c2ccc(F)cc2)c2ccccc21`, the values for the activity in assay [1] and in assay [2] were 75.8% and 67.5%, respectively.

On to `COc1ccc(C2CC(c3ccc(Br)cc3)=NN2C(=O)CSC2=NN3CCCC(=O)N=C3S2)cc1` (stereo unspecified), for which the activity in assay [1] was 95.8%; in assay [2] it was 90.9%.

With `CC(=O)c1ccc(N2CCN(c3ccc4cc(S(=O)(=O)N5CCC(C)CC5)ccc4n3)CC2)cc1`, the values for the activity in assay [1] and in assay [2] were 56.4% and 19.2%, respectively.

`O=C(Nc1ccc2c(c1)OCCO2)c1ccccc1`: the activity in assay [1] came out at 53.7%; in assay [2], 54.6%.

In the case of `CCOC(=O)Cc1csc(NC(=S)NC(=O)c2ccc(C)cc2)n1`, the activity in assay [1] was determined as 84.9%; in assay [2] it was 84.6%.

As to `O=C1[C@H]2[C@@H](/C=C/c3ccccc3)N3C(=O)CN(CC4CC4)C(=O)[C@@]3(Cc3ccccc3)[C@H]2C(=O)N1c1ccccc1`, the activity came out at 73.9% in assay [1] and 97.8% in assay [2].

With `CCOC(=O)c1ccc(NC(=O)c2ccc(C)c(S(=O)(=O)N3CCOCC3)c2)cc1`, the activity in assay [1] stood at 79.3%; in assay [2] it was 69.1%.

Regarding `COc1cc(/C=C(/C#N)c2nc3ccccc3[nH]2)ccc1OCC(=O)Nc1ccccc1C`, the activity in assay [1] came to 86%; in assay [2], 97.8%.

In the case of `Nc1nc(N)c2c(ccc3nccc32)[nH]1`, the results for the activity in assay [1] and in assay [2] were 73.3% and 78.7%, respectively.

On to `Cc1ccsc1/C=N/NC(=O)c1ccc2c(c1)OCCO2`, for which the activity is 75.9% in assay [1] and 68.2% in assay [2].

As for `Nc1ccccc1C#CC(=O)c1ccccc1`, the figures for the activity in assay [1] and in assay [2] were 33.9% and 94.2%, respectively.

As for `COc1ccc(-c2cc(-c3ccccc3)c(C#N)c(S(C)(=O)=O)n2)cc1`, the activity is 79.3% in assay [1] and 96.9% in assay [2].

On to `CCCCN(CC)S(=O)(=O)c1ccc(C(=O)N=c2sc3cc(NC(C)=O)ccc3n2C)cc1`, for which the activity in assay [1] stood at 20.9%; in assay [2] it was 53.8%.

On to `CCOc1ccc(OCC(=O)N(CCC2=CCCCC2)c2c(N)n(Cc3ccccc3)c(=O)[nH]c2=O)cc1`, for which the activity was 48.6% in assay [1] and 1.7% in assay [2].

Take `C/C(=N\NC(=O)c1ccc2c(c1)OCO2)c1ccco1`: the activity in assay [1] came out at 53.5%; in assay [2], 57.3%.

With `O=C(CCl)N(CCc1ccccc1)CCc1ccccc1`, the activity in assay [1] stood at 99.4%; in assay [2] it was 98.2%.

For `O=C(OCn1ncc(Cl)c(Cl)c1=O)c1ccc(C(F)(F)F)cc1`, the activity was 95.2% in assay [1] and 94% in assay [2].

As to `c1ccc(-c2nnc3sc(CN4CCC5(CC4)OCCO5)cn23)cc1`, the activity in assay [1] was found to be 57.7%; in assay [2], 60.9%.

On to `COC(=O)c1cccc(NC(=O)c2cc3ccccc3o2)c1`, for which the activity turned out to be 57.4% in assay [1] and 58.6% in assay [2].

Take `CCOC(=O)c1sc(N(Cc2ccccc2)C(=O)CCl)nc1C`: the activity was found to be 99.1% in assay [1] and 76.5% in assay [2].

As to `NC(=O)c1ccccc1N/C=C/C(=O)c1ccc(F)cc1`, the activity in assay [1] was found to be 78.8%; in assay [2] it was 73%.

For `O=C(Oc1c(CN2CCOCC2)cc(Cl)c2cccnc12)c1ccccc1Br`, the values for the activity in assay [1] and in assay [2] were 53.5% and 52.8%, respectively.

For `Cc1ccc(-c2cc(C(=O)N/N=C/c3cccnc3)c3ccccc3n2)cc1C`, the activity in assay [1] is 43.9%; in assay [2], 35%.

As to `CN(C)S(=O)(=O)c1ccc(-c2csc(N/N=C/c3ccco3)n2)cc1`, the activity in assay [1] worked out at 81%; in assay [2], 77.8%.

As for `COc1ccc(-c2cc(C(=O)N3CCCC3)no2)cc1`, the results for the activity in assay [1] and in assay [2] were 64.9% and 59.8%, respectively.

Turning to `CCOC(=O)CSc1nc2cc(C)ccc2cc1C#N`, the activity in assay [1] came out at 39.8%; in assay [2], 38.4%.

Consider `c1ccc(-c2cc3cc4c(cc3cn2)OCO4)cc1`, for which the activity in assay [1] is 43.8%; in assay [2], 29%.

As to `O=[N+]([O-])c1c(Nc2cccc(O)c2)cc(Cl)c2nonc12`, the activity is 97% in assay [1] and 99.5% in assay [2].

In the case of `CCOC(=O)c1cn2nc(N3CCCCC3)ccc2n1`, the results for the activity in assay [1] and in assay [2] were 52.5% and 72.9%, respectively.

Regarding `Cc1nc(-c2ccc(NC(=O)CC(C)C)cc2)cs1`, the activity in assay [1] is 51.7%; in assay [2], 55.5%.

Regarding `O=C1C(=Cc2ccc(Cl)cc2)CCc2ccccc21`, the activity in assay [1] came to 85.8%; in assay [2] it was 78.7%.

With `O=C(CCl)N(c1ccccc1)c1ccccc1`, the activity in assay [1] came to 99.2%; in assay [2], 99%.

Consider `Oc1cccc(-c2nnc(-c3cccc(O)c3)nn2)c1`, for which the activity in assay [1] was 89%; in assay [2], 84.2%.

As for `COc1ccc2oc(=Nc3ccccc3)c(-c3nc4ccccc4[nH]3)cc2c1`, the activity turned out to be 52.8% in assay [1] and 55% in assay [2].

Take `O=C(NC(=S)N1CCN(c2ccc(C(F)(F)F)cc2[N+](=O)[O-])CC1)c1cccs1`: the activity amounted to 60.9% in assay [1] and 62.1% in assay [2].
